Values joined by “and” are separate entries in the source; they are usually repeats but may differ in a detail not shown here. Equal values may be shown once. The whole screen tested about 5,500 compounds, of which about 2,000 (36%) were called active. Inconclusive results (about 18%) are left out. Cut-off read from the data, not from the text of the source: active = normalized growth mostly below about 0.91 (no sharp cut-off); inconclusive = no clear call, values can overlap the other calls; inactive = mostly above about 0.92. This is one part of the list.
Experiment: chemical genetic growth profiling, strain panel (AID 1159580);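 note: tested at 20 µM; growth read once vehicle control cultures reached saturation at 30 °C; 1 = growth at the plate median or of vehicle wells; lower values mean less growth of the strain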
Conditions: S. cerevisiae deletion strains, growth OD

Measured: normalized growth

CC(C)NC[C@H](O)COc1cccc2ccccc12
inactive: locus YAL021C, strain ccr4, stronger effect = lower value 0.985 | locus YAL026C, strain drs2, stronger effect = lower value 1 | locus YAL030W, strain snc1, stronger effect = lower value 0.986 | locus YBL061C, strain skt5, stronger effect = lower value 0.984 | locus YBR009C, strain hhf1, stronger effect = lower value 0.98 | locus YBR021W, strain FUR4, stronger effect = lower value 0.997 | locus YBR023C, strain chs3, stronger effect = lower value 0.99 | locus YBR171W, strain sec66, stronger effect = lower value 0.989 | locus YBR229C, strain ROT2, stronger effect = lower value 1.01 | locus YBR231C, strain swc5, stronger effect = lower value 0.989 | locus YBR279W, strain paf1, stronger effect = lower value 0.99 | locus YCL011C, strain gbp2, stronger effect = lower value 0.993 | locus YCL016C, strain dcc1, stronger effect = lower value 0.991 | locus YCL029C, strain bik1, stronger effect = lower value 1.02 | locus YCL061C, strain MRC1, stronger effect = lower value 0.994 | locus YCL069W, strain vba3, stronger effect = lower value 0.993 | locus YCR088W, strain abp1, stronger effect = lower value 0.991 | locus YDL005C, strain med2, stronger effect = lower value 0.981 | locus YDL035C, strain GPR1, stronger effect = lower value 0.993 | locus YDL040C, strain nat1, stronger effect = lower value 0.992 | locus YDL074C, strain BRE1, stronger effect = lower value 1.02 | locus YDL101C, strain DUN1, stronger effect = lower value 1.01 | locus YDL134C, strain PPH21, stronger effect = lower value 0.979 | locus YDL185W, strain tfp1, stronger effect = lower value 1.03 | locus YDL192W, strain arf1, stronger effect = lower value 1.02 | locus YDR001C, strain nth1, stronger effect = lower value 0.991 | locus YDR069C, strain doa4, stronger effect = lower value 1 | locus YDR101C, strain arx1, stronger effect = lower value 1 | locus YDR137W, strain rgp1, stronger effect = lower value 1 | locus YDR159W, strain sac3, stronger effect = lower value 0.976 | locus YDR162C, strain NBP2, stronger effect = lower value 1 | locus YDR195W, strain ref2 0.962 | locus YDR297W, strain sur2, stronger effect = lower value 1.01 | locus YDR318W, strain mcm21, stronger effect = lower value 1.02 | locus YDR334W, strain swr1, stronger effect = lower value 0.999 | locus YDR335W, strain msn5, stronger effect = lower value 0.991 | locus YDR388W, stronger effect = lower value 1.02 | locus YDR392W, strain spt3, stronger effect = lower value 0.943 | locus YDR502C, strain sam2, stronger effect = lower value 1 | locus YEL003W, strain gim4, stronger effect = lower value 1 | locus YEL037C, strain rad23, stronger effect = lower value 1.02 | locus YEL061C, strain CIN8 (second series), stronger effect = lower value 0.993 | locus YEL061C, strain CIN8, stronger effect = lower value 1.01 | locus YER015W, strain faa2, stronger effect = lower value 0.969 | locus YER016W, strain bim1, stronger effect = lower value 0.986 | locus YER110C, stronger effect = lower value 1.02 | locus YER111C, strain swi4, stronger effect = lower value 0.986 | locus YER155C, strain BEM2 (second series), stronger effect = lower value 0.98 | locus YER155C, strain BEM2, stronger effect = lower value 1.01 | locus YER167W, strain BCK2, stronger effect = lower value 1 | locus YFR010W, strain ubp6, stronger effect = lower value 1.01 | locus YGL078C, strain dbp3, stronger effect = lower value 1.01 | locus YGL086W, strain mad1, stronger effect = lower value 0.994 | locus YGL167C, strain pmr1, stronger effect = lower value 0.982 | locus YGL173C, strain kem1, stronger effect = lower value 0.993 | locus YGL227W, strain vid30, stronger effect = lower value 0.992 | locus YGL240W, strain doc1, stronger effect = lower value 0.977 | locus YGL248W, strain PDE1, stronger effect = lower value 1.01 | locus YGL253W, strain hxk2, stronger effect = lower value 1 | locus YGR078C, strain PAC10, stronger effect = lower value 1.01 | locus YGR135W, strain pre9, stronger effect = lower value 1.02 | locus YGR252W, strain gcn5, stronger effect = lower value 0.992 | locus YHR013C, strain ard1, stronger effect = lower value 0.953 | locus YHR027C, strain rpn1, stronger effect = lower value 0.988 | locus YHR030C, strain SLT2, stronger effect = lower value 1.01 and 1.06 | locus YHR079C, strain IRE1 (second series), stronger effect = lower value 1.02 | locus YHR079C, strain IRE1, stronger effect = lower value 1.08 | locus YHR094C, strain hxt1, stronger effect = lower value 1.02 | locus YHR129C, strain ARP1, stronger effect = lower value 1.01 | locus YHR142W, strain chs7, stronger effect = lower value 1.01 | locus YHR200W, strain rpn10, stronger effect = lower value 1.02 | locus YIL066C, strain RNR3, stronger effect = lower value 1.01 | locus YIL073C, strain SPO22, stronger effect = lower value 1.04 | locus YIL125W, strain kgd1, stronger effect = lower value 1.02 | locus YIR030C, strain dcg1, stronger effect = lower value 1.03 | locus YJL092W, strain hpr5, stronger effect = lower value 0.993 | locus YJL095W, strain BCK1 (second series), stronger effect = lower value 0.987 | locus YJL095W, strain BCK1, stronger effect = lower value 1.01 and 1.02 | locus YJL115W, strain asf1, stronger effect = lower value 0.987 | locus YJL129C, strain trk1, stronger effect = lower value 1.01 | locus YJL134W, strain LCB3, stronger effect = lower value 1.01 | locus YJL154C, strain vps35, stronger effect = lower value 0.992 | locus YJL164C, strain tpk1, stronger effect = lower value 0.989 | locus YJL166W, strain qcr8, stronger effect = lower value 0.983 | locus YJL168C, strain set2, stronger effect = lower value 1.02 | locus YJL187C, strain SWE1 (second series), stronger effect = lower value 1.01 | locus YJL187C, strain SWE1, stronger effect = lower value 0.984 | locus YJR043C, strain POL32, stronger effect = lower value 1.01

— PubChem BioAssay AID1159580 (chemical genetic matrix, 2015)
